Reference: PubChem BioAssay (EPA / NIEHS)
Several values for one entry are separate records, joined by “and”; a condition that tells them apart may be missing. Identical values can stand only once. Inconclusive results are not listed. Some structures have more than one record in an assay (separate samples or runs), and their calls can disagree. Activity calls are given as the source filed them. How the source made its calls, unless noted: active means hit-call score of the fitted dose curve at least 0.9, where 1 is the maximum; inconclusive means response in the unintended direction; inactive means score below 0.9.

What was measured:
[1] = read-out: Cellular tumor antigen p53 (Homo sapiens) (UniProt P04637); assay: LTEA_HepaRG_TP53: Life Technologies and Expression Analysis (LTEA) Assay for Tumor Protein P53 (TP53) using HepaRG (AID 2283537; active means hit-call score of the fitted dose curve at least 0.9, where 1 is the maximum; inactive means score below 0.9); settings: mRNA level, 48 h; actives raise or lower the signal
Summary of the method: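 TP53 transcript measured by qRT-PCR, normalized to three housekeeping genes, after 48 h treatment of human HepaRG cultures with chemicals from 100 uM downward in half-log steps (0.5% DMSO vehicle, serum-free induction medium). Up- or down-regulation fitted against DMSO.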

[2] = read-out: UDP glucuronosyltransferase (UGT1A1), UGT1A1 (gene 54658); assay: LTEA_HepaRG_UGT1A1: Life Technologies and Expression Analysis (LTEA) Assay for UDP glucuronosyltransferase (UGT1A1) using HepaRG (AID 2283538; active means hit-call score of the fitted dose curve at least 0.9, where 1 is the maximum; inactive means score below 0.9); settings: mRNA level, 48 h; actives raise or lower the signal
Summary of the method: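 Readout is UGT1A1 transcript level by qRT-PCR, normalized to three housekeeping genes, after 48 h chemical treatment of HepaRG cells. Concentrations ran from 100 uM down in half-log steps with 0.5% DMSO, and gain or loss relative to DMSO was fitted.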

[3] = read-out: UDP glucuronosyltransferase (UGT1A6), UGT1A6 (gene 54578); assay: LTEA_HepaRG_UGT1A6: Life Technologies and Expression Analysis (LTEA) Assay for UDP glucuronosyltransferase (UGT1A6) using HepaRG (AID 2283539; active means hit-call score of the fitted dose curve at least 0.9, where 1 is the maximum; inactive means score below 0.9); settings: mRNA level, 48 h; actives raise or lower the signal
Summary of the method: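 Expression was quantified by TaqMan qRT-PCR on Fluidigm arrays with ACTB/GAPDH/POLR2A normalization and bidirectional fitting against 0.5% DMSO. HepaRG cells (~100,000/well) were treated in duplicate for 48 h at eight half-log concentrations up to 100 uM in serum-free induction medium.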

[4] = read-out: X-box binding protein 1 (XBP1), XBP1 (gene 7494); assay: LTEA_HepaRG_XBP1: Life Technologies and Expression Analysis (LTEA) Assay for X-box binding protein 1 (XBP1) using HepaRG (AID 2283540; active means hit-call score of the fitted dose curve at least 0.9, where 1 is the maximum; inactive means score below 0.9); settings: mRNA level, 48 h; actives raise or lower the signal
Summary of the method: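 XBP1 transcript by qRT-PCR (housekeeping-normalized: ACTB, GAPDH, POLR2A) after 48 h chemical treatment of HepaRG cells, 8-point half-log series topping at 100 uM, vehicle 0.5% DMSO. Gain and loss of signal fitted relative to DMSO.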

[5] = LTEA_HepaRG_LDH_cytotoxicity: Cytotoxicity Assessment in the Life Technologies and Expression Analysis (LTEA) Assay (AID 2283563)
Summary of the method: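 LDH release into culture medium read after 48 h chemical treatment of HepaRG cells. Duplicate wells, eight-point half-log series topping at 100 uM, 0.5% DMSO vehicle and baseline.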

[6] = ATG_XTT_Cytotoxicity: Cytotoxicity Assessment in the Attagene TRANS-FACTORIAL HepG2 Assay (AID 2283584)
Summary of the method: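 Viability endpoint from XTT after 24 h chemical exposure of reporter-transfected human HepG2 liver cells; signal loss fitted relative to DMSO negative control.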

[7] = TOX21_p53_BLA_p2_viability: Viability Assessment in the Tox21 HCT-116 p53 Agonism Beta-lactamase Assay, Phase 2 (AID 2283591);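 further: compound exposure lasted 16 h at 37 °C; actives lower the ATP signal meaning cytotoxicity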
Summary of the method: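 HCT-116 p53-bla cells (4000/well) rested 5 h at 37C, then received compounds in DMSO (217-fold dilution) for 16 h at 37C, 5% CO2. After the CCF4 read, CellTiter-Glo was added; ATP luminescence was read after 30 min at room temperature.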

[8] = TOX21_p53_BLA_p3_viability: Viability Assessment in the Tox21 HCT-116 p53 Agonism Beta-lactamase Assay, Phase 3 (AID 2283593);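 further: cells exposed to compound for 16 h before reading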
Summary of the method: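 HCT-116 cells (4000/well) rested 5 h at 37C, then got DMSO compounds by pin tool (217-fold dilution) for 16 h at 37C, 5% CO2. After the bla read, CellTiter-Glo was added and luminescence read at 30 min, room temperature.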

[9] = TOX21_p53_BLA_p4_viability: Viability Assessment in the Tox21 HCT-116 p53 Agonism Beta-lactamase Assay, Phase 4 (AID 2283597);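 further: hits lower the luminescence signal meaning cytotoxicity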
Summary of the method: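 Following a 16 h exposure at 37C, the treated HCT116 wells were first read for the FRET ratio. They were then lysed with CellTiter-Glo, and ATP luminescence was recorded after 30 min at room temperature.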

[10] = Tanguay_ZF_120hpf_MORT_legacy: (Legacy) Oregon State University Tanguay Lab 120 Hour Post-fertilization zebrafish Assay for Mortality (AID 2283633)
Summary of the method: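 Static waterborne exposure from 6 to 120 hpf at 28C of single dechorionated wild-type (5D) embryos per well, 0.64% DMSO final. Death recorded present/absent by brightfield at 24 and 120 hpf.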

[11] = Tanguay_ZF_120hpf_AXIS_legacy: (Legacy) Oregon State University Tanguay Lab 120 Hour Post-fertilization zebrafish Assay for Body Axis Malformation (AID 2283635);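 on AC50: potency for an increased fraction of larvae scored with body axis malformation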
Summary of the method: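 Binary scoring of axis defects at 120 hpf under brightfield, fitted positive versus DMSO. Tropical 5D embryos, chorion removed by pronase at 4 hpf, were singly exposed in sealed, dark plates at 28C from 6 hpf; DMSO 0.64% final.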

[12] = Tanguay_ZF_120hpf_EYE_legacy: (Legacy) Oregon State University Tanguay Lab 120 Hour Post-fertilization zebrafish Assay for Eye Malformation (AID 2283636);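 further: binary presence or absence of eye malformation scored by brightfield in 120 hpf larvae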
Summary of the method: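 Dechorionated wild-type Tropical 5D zebrafish embryos were exposed statically from 6 hpf, one per well, to 120 hpf at 28C in sealed, foil-covered plates with 0.64% DMSO. Eye malformation was scored present/absent by brightfield microscopy against DMSO controls.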

[13] = Tanguay_ZF_120hpf_SNOU_legacy: (Legacy) Oregon State University Tanguay Lab 120 Hour Post-fertilization zebrafish Assay for Snout Malformation (AID 2283637)
Summary of the method: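 Tropical 5D wild-type zebrafish embryos, dechorionated with pronase at 4 hpf, were exposed singly from 6 hpf to 120 hpf statically at 28C in 0.64% DMSO. Snout malformation was scored present/absent by brightfield microscopy, fitted against DMSO.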

[14] = Tanguay_ZF_120hpf_JAW_legacy: (Legacy) Oregon State University Tanguay Lab 120 Hour Post-fertilization zebrafish Assay for Jaw Malformation (AID 2283638)
Summary of the method: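 Binary jaw-malformation call at 120 hpf by brightfield microscopy. Embryos (Tropical 5D strain, chorion removed at 4 hpf) were dosed statically at 6 hpf, one per well, at 28C with 0.64% DMSO. Embryos that died were not scored.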

[15] = target: Cellular tumor antigen p53 (Homo sapiens) (UniProt P04637); assay: TOX21_p53_BLA_p2_ratio: Tox21 HCT-116 p53 Agonism Beta-lactamase Assay, Ratio, Phase 2 (AID 2283592)
Summary of the method: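 Gain-of-signal p53 agonism was scored from the beta-lactamase FRET ratio (460/530 nm, 405 nm excitation) in HCT116 cells treated 16 h at 37C, 5% CO2, with DMSO serving as negative control and baseline.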

[16] = TOX21_p53_BLA_p5_viability: Viability Assessment in the Tox21 HCT-116 p53 Agonism Beta-lactamase Assay, Phase 5 (AID 2283600)
Summary of the method: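 After the 460/530 nm beta-lactamase measurement, the wells received an ATP-detection luciferase reagent; signal was read 30 min later at RT. Compound treatment lasted 16 h on cells pre-incubated 5 h post-seeding.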

[17] = target: Cellular tumor antigen p53 (Homo sapiens) (UniProt P04637); assay: TOX21_p53_BLA_p4_ratio: Tox21 HCT-116 p53 Agonism Beta-lactamase Assay, Ratio, Phase 4 (AID 2283601)
Summary of the method: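 HCT116 cells carrying an inducible beta-lactamase reporter were plated at 4000 cells/well, rested 5 h, then exposed to compounds in DMSO (217-fold dilution) for 16 h at 37C. CCF4-AM substrate was loaded 2 h at room temperature; 460/530 nm emission ratio scored gain-of-signal versus DMSO.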

[18] = Tanguay_ZF_120hpf_YSE_legacy: (Legacy) Oregon State University Tanguay Lab 120 Hour Post-fertilization zebrafish Assay for Yolk Sac Edema (AID 2283634);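 on AC50: actives raise the incidence of yolk sac edema above the DMSO baseline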
Summary of the method: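 Presence or absence of yolk sac edema was recorded at 120 hpf in surviving larvae. These were wild-type Tropical 5D embryos, chorion removed at 4 hpf, held in static exposure at 28C from 6 hpf with 0.64% DMSO vehicle.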

[19] = target: Cellular tumor antigen p53 (Homo sapiens) (UniProt P04637); assay: TOX21_p53_BLA_p5_ratio: Tox21 HCT-116 p53 Agonism Beta-lactamase Assay, Ratio, Phase 5 (AID 2283599)
Summary of the method: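 HCT-116 cells carrying a p53-inducible beta-lactamase reporter were seeded at 4000 cells/well and dosed after 5 h with compound in DMSO (217-fold dilution). After 16 h at 37C, CCF4-AM substrate was added for 2 h, and the 460/530 nm emission ratio was scored as gain-of-signal versus DMSO.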

[20] = target: Cellular tumor antigen p53 (Homo sapiens) (UniProt P04637); assay: TOX21_p53_BLA_p3_ratio: Tox21 HCT-116 p53 Agonism Beta-lactamase Assay, Ratio, Phase 3 (AID 2283596)
Summary of the method: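 HCT116 p53-bla cells (4000/well) given compound in DMSO (217-fold dilution) after 5 h, incubated 16 h at 37C. CCF4-AM substrate 2 h at room temperature; 460/530 nm emission ratio, gain fitted against DMSO.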

Chain of Cellular tumor antigen p53 (Homo sapiens) (P04637 whole entry, looked up): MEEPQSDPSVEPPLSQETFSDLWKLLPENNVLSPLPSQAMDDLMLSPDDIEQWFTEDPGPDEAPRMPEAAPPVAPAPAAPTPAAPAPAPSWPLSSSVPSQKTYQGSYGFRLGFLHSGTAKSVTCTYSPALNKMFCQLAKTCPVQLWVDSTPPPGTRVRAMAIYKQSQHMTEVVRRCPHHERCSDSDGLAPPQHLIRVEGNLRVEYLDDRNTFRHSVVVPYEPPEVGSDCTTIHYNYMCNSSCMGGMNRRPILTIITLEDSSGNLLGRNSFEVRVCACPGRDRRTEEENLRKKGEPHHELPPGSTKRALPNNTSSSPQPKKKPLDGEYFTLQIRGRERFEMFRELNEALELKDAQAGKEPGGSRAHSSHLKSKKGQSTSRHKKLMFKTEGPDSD

## Cn1c(=O)cc(Oc2ccc(F)cc2F)c2cnc(NCC(C)(C)O)nc21
[1]
  outcome: inactive
[2]
  outcome: inactive
[3]
  outcome: inactive
[4]
  outcome: inactive
[5]
  outcome: inactive
[6]
  outcome: inactive
[7]
  outcome: inactive
[8]
  outcome: inactive
[9]
  outcome: inactive
[10]
  outcome: inactive
[11]
  outcome: inactive
[12]
  outcome: inactive
[13]
  outcome: inactive
[14]
  outcome: inactive

## O=C1CCC(N2C(=O)c3ccccc3C2=O)C(=O)N1 (configuration not stated)
[1]
  outcome: inactive
[2]
  outcome: inactive
[3]
  outcome: inactive
[4]
  outcome: inactive
[5]
  outcome: inactive
[6]
  outcome: inactive
[7]
  outcome: inactive
[15]
  outcome: inactive
[8]
  outcome: inactive
[9]
  outcome: inactive
[16]
  outcome: inactive
[17]
  outcome: inactive
[10]
  outcome: inactive
[18]
  outcome: inactive
[11]
  outcome: inactive

## CC[C@H](C)C(=O)O[C@H]1C[C@@H](C)C=C2C=C[C@H](C)[C@H](CC[C@@H]3C[C@@H](O)CC(=O)O3)[C@H]21
[1]
  outcome: inactive
[2]
  AC50: 0.0554 µM (active)
[3]
  outcome: inactive
[4]
  outcome: inactive
[5]
  outcome: inactive
[7]
  AC50: 44.6 µM (active)
  outcome: inactive
[15]
  AC50: 84.3 µM (active)
  outcome: inactive
[8]
  AC50: 82.5 µM (active) and 35.6 µM (active)
  outcome: inactive
[9]
  AC50: 79.2 µM (active) and 27.4 µM (active)
  outcome: inactive
[19]
  AC50: 97.1 µM (active) and 37.7 µM (active)
  outcome: inactive
[16]
  AC50: 91.2 µM (active) and 33.6 µM (active)
  outcome: inactive
[17]
  AC50: 97.1 µM (active)
  outcome: inactive
[11]
  outcome: inactive
[12]
  outcome: inactive
[13]
  outcome: inactive
[14]
  outcome: inactive

## CC1(C)C(=O)N(Br)C(=O)N1Br
[1]
  outcome: inactive
[2]
  AC50: 21.4 µM (active)
[3]
  outcome: inactive
[4]
  outcome: inactive
[5]
  outcome: inactive
[6]
  outcome: inactive
[9]
  outcome: inactive
[19]
  outcome: inactive
[16]
  outcome: inactive
[17]
  outcome: inactive
[10]
  outcome: inactive
[18]
  outcome: inactive
[11]
  outcome: inactive
[12]
  outcome: inactive
[14]
  outcome: inactive

## On1ccccc1=S
[1]
  outcome: inactive
[2]
  outcome: inactive
[3]
  outcome: inactive
[4]
  outcome: inactive
[5]
  outcome: inactive
[6]
  outcome: inactive
[15]
  outcome: inactive
[9]
  outcome: inactive
[19]
  outcome: inactive
[17]
  outcome: inactive
[18]
  AC50: 0.0413 µM (active)
[11]
  AC50: 0.0354 µM (active)
[14]
  outcome: inactive

## O=C(O)c1cccc(Oc2ccccc2)c1
[1]
  outcome: inactive
[2]
  outcome: inactive
[3]
  outcome: inactive
[4]
  outcome: inactive
[5]
  outcome: inactive
[6]
  outcome: inactive
[15]
  outcome: inactive
[20]
  outcome: inactive
[9]
  outcome: inactive
[19]
  outcome: inactive
[17]
  outcome: inactive
[18]
  outcome: inactive
[12]
  outcome: inactive
[13]
  outcome: inactive
[14]
  outcome: inactive

## CC[C@H]1OC(=O)[C@H](C)[C@@H](O[C@H]2C[C@@](C)(OC)[C@@H](O)[C@H](C)O2)[C@H](C)[C@@H](O[C@@H]2O[C@H](C)C[C@H](N(C)C)[C@H]2O)[C@](C)(O)C[C@@H](C)C(=O)[C@H](C)[C@@H](O)[C@]1(C)O
[1]
  outcome: inactive
[2]
  AC50: 8.69 µM (active)
[3]
  outcome: inactive
[4]
  outcome: inactive
[5]
  outcome: inactive
[6]
  outcome: inactive
[7]
  outcome: inactive
[15]
  outcome: inactive
[8]
  outcome: inactive
[19]
  outcome: inactive
[16]
  outcome: inactive
[17]
  outcome: inactive
[10]
  outcome: inactive
[11]
  outcome: inactive
[12]
  outcome: inactive
[13]
  outcome: inactive
[14]
  outcome: inactive
